HIF-2a inh = HIF-2a inhibition; 786-0 RCC cells HIF-2a reporter, luciferase luminescence, overnight; inhibition, % at 18.8 µM; actives 0.72% (n = 360,000); AID 624352;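 active = inhibition of the luminescence signal of 40% or more relative to plate controls, in a single-dose primary screen at 18.75 µM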
Peg3 promoter = inhibitors of Peg3 promoter | actives 1.7% (n = 360,000) | inhibition, % at 20 µM | HeLa PEG-Prom luciferase reporter, luminescence, overnight;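 active = inhibition of at least 50% at 20 µM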
CF NFkB block = inhibitors of cystic fibrosis induced NF-kB; AID 588850; inhibition, % at 5 µM; KKLEB NF-kB-GFP reporter, PAF-induced, GFP fluorescence overnight; actives 0.86% (n = 360,000);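 active = at least 50% inhibition at 5 µM, scaled per plate between neutral and stimulator controls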;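 also: PAF is a Pseudomonas aeruginosa culture filtrate used as stimulus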
KKLEB cytotox = reduces viability of KKLEB cystic fibrosis airway cells; activity change (cytotoxicity), % at 5 µM; AID 602141; actives 0.36% (n = 360,000); KKLEB CF airway cells viability, ATPlite luminescence, overnight; stronger effect = lower value; cells stimulated with P. aeruginosa culture filtrate;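 active = corrected activity change at or below -50% at 5 µM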
TWEAK-Fn14 inh = inhibitors of TWEAK-Fn14 interaction signaling; TWEAK-stimulated Fn14 reporter cells, luciferase luminescence, 8 h; inhibition, % at 10 µM; actives 2% (n = 360,000); in the data active = inhibition above about 50%
TROY signal inh = blocks TROY-dependent signaling in reporter cells. Q293 LMP1-TROYcd NF-kB luciferase reporter, 4 h. inhibition, % at 10 µM. actives 0.98% (n = 360,000). AID 1347056;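 active = compounds whose plate-normalised and pattern-corrected inhibition of the luciferase reporter signal at the single screening dose is 50% or more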
Hits are given with their value; . = inactive; / = not tested or not shown. Shown are actives, neighbours in structure and some others; about 4% of the full set was active somewhere.

SMILES | HIF-2a inh | Peg3 promoter | CF NFkB block | KKLEB cytotox | TWEAK-Fn14 inh | TROY signal inh
NC(=O)c1cc(NC(=O)CCNS(=O)(=O)c2cccc(C(F)(F)F)c2)cc(C(N)=O)c1 | . | . | . | . | . | .
Cc1cc(C)c(C#N)c(SCc2cn3ccccc3n2)n1 | . | . | . | . | . | 53.6
CN1OC[C@@H]2CN(C(=O)C(C)(C)C)[C@H](c3cccc(N4CCOCC4)c3)C[C@@H]21 | . | . | . | . | . | .
O=C(C[n+]1cn(C(F)F)c2ccccc21)c1ccc(Br)cc1 | . | . | . | . | 86 | .
O=C(Nc1cc(S(=O)(=O)N2CCOCC2)ccc1N1CCCCC1)c1ccccc1Br | . | . | . | . | . | .
COc1ccc(OC)c(/C=C/c2ccc3cccc(O)c3n2)c1 | . | 83 | . | . | . | .
CN(c1ccccc1)S(=O)(=O)c1cccc(NC(=O)c2cc(=O)c3ccccc3o2)c1 | . | . | . | . | 51 | .
CCc1nc(SCC(=O)c2ccc3c(c2)OCCO3)c2ccccc2n1 | . | . | . | . | . | .
CSc1ccc(CN2CCC(C)(Oc3cnc(Cl)c4ccccc34)C2)cc1 (stereo not given) | . | . | . | . | . | .
CCOc1cc(CNc2ccc3c(c2)CCC3)ccc1O | . | . | . | . | . | 50
CC1C(=O)C(C)C(c2ccco2)NC1c1ccco1 (stereo not given) | . | . | . | . | . | .
COC(=O)[C@@H]1Cc2c([nH]c3ccccc23)C(C)(C)N1C(=O)CCl | . | . | 74.4 | -62.5 | . | .
COc1ccc(OC)c(NC(=O)Nc2ccc(O)c3ccccc23)c1 | . | . | . | . | 90 | .
O=c1c2c(nc3cc(-c4ccc(Cl)cc4)[nH]n13)CCS2 | . | . | . | . | 73.2 | .
O=c1oc(Nc2ccc(F)cc2)nc2ccccc12 | . | . | . | . | 57.9 | .
O=C(NCc1cc(Cl)cc(Cl)c1)c1ccc2sc([C@H]3C[C@H](O)[C@@H](CO)O3)nc2c1 | . | . | . | . | . | .
Cc1ccc(CNC(=O)CCSCc2ccccc2C)cc1 | . | . | . | . | . | .
Cc1ccc(NC(=O)c2cccc(S(=O)(=O)N3CCN(c4ccccc4)CC3)c2)nc1 | . | . | . | . | . | .
CCOc1cc(Br)cc(/C=N/NC(=O)c2cccnc2)c1O | . | 62 | . | . | . | .
Cc1cc(C)n(C(C[N+](=O)[O-])c2ccc(Cl)cc2)n1 (stereo not given) | . | 99 | . | . | . | .
COc1ccc(CCNC(=O)c2nnn(-c3ccc4c(c3)OCCO4)c2N)cc1OC | 51 | . | . | . | 97 | 87
CC(C)(C)c1ccc(C(=O)n2cnc3ccccc32)cc1 | . | . | . | . | 78 | 64
O=c1c(N=Nc2ccc(O)cc2)c(-c2ccccc2)[nH]n1-c1ccc([N+](=O)[O-])cc1 | . | . | . | . | . | .
COc1ccc(Cn2c(N)c(C#N)c3nc4ccccc4nc32)cc1 | . | . | . | . | . | .
Clc1ccc(-n2ncc3c(N4CCCC4)ncnc32)cc1 | . | . | . | . | 99.8 | 80.4
SMILES | HIF-2a inh | Peg3 promoter | CF NFkB block | KKLEB cytotox | TWEAK-Fn14 inh | TROY signal inh
Cc1ccc(NC(=O)CNc2ccc(Cl)c(Cl)c2)cc1S(=O)(=O)N(C)C | . | . | . | . | 91 | .
CCCC1SCC(C)(C)NC1=O (stereo not given) | . | . | . | . | . | .
Cc1ccc(Cn2c(N)c(S(=O)(=O)c3cccs3)c3nc4ccccc4nc32)cc1 | . | . | . | . | . | 63
COc1ccc(C(=O)NCCSc2ccccn2)cc1 | . | . | . | . | 65 | .
Brc1ccc2ncnc(Nc3cccc4ccccc34)c2c1 | . | . | . | . | 61 | .
Cc1cc(O)c(C2=Nc3ccccc3SC(c3ccc(Cl)cc3)C2)c(=O)o1 (stereo not given) | . | . | . | . | 77 | 75
O=C(c1ccc(S(=O)(=O)Cc2cc(F)ccc2F)c([N+](=O)[O-])c1)N1CCCC1 | . | . | . | . | . | .
CC[C@H](C)Cc1cn([C@@H](CCCCNC(=O)OC(C)(C)C)C(=O)NCCCCCCCCCCC(=O)N2CCN(C(=O)OC(C)(C)C)CC2)nn1 | . | . | . | . | 59.0 | .
Cn1cc(S(=O)(=O)Nc2ccc3c(c2)OCCO3)cn1 | . | . | . | . | 70 | 62
CSc1ccc(S(=O)(=O)N2CCC(C(=O)NCCCn3ccnc3)CC2)cc1 | . | . | . | . | 83 | .
Cc1ccccc1CS(=O)(=O)c1ccc(C(=O)N2CCC(C)CC2)cc1[N+](=O)[O-] | . | . | . | . | 56.5 | .
COC(=O)c1cc(S(=O)(=O)NCCc2ccc(Cl)cc2)c[nH]1 | . | . | 51 | . | . | .
C=CCOc1cccc(/C=C2\C(=O)N(Cc3ccc(C)cc3)C(C)=C2C(=O)OC)c1 | 63 | . | . | . | . | .
COc1cc(NC(=O)Nc2ccccc2)c(OC)cc1NC(=O)CN1CCCCC1 | . | . | . | . | 78 | /
O=C(CC[C@H]1O[C@@H](n2ccc(=O)[nH]c2=O)[C@H](O)[C@@H]1O)NC1CCN(Cc2ccccc2)C1 (stereo not given in full) | . | . | . | . | . | .
O=S1(=O)CC(N2CCCCC2)CN1Cc1cn(Cc2ccc(C(F)(F)F)cc2)nn1 (stereo not given) | . | / | / | / | . | .
c1coc(C2=NC(c3ccco3)C(c3ccco3)N2)c1 (stereo not given) | . | . | . | . | 64 | .
O=C(NC1CCCCC1)C(c1ccc(F)cc1)N(Cc1ccccc1)C(=O)CN1C(=O)c2ccccc2S1(=O)=O (stereo not given) | . | 67.6 | . | . | . | .
Cc1ccn2c(c1)nc(=S)n2C(=O)c1ccccc1 | 48 | . | . | -51 | 98 | 74
Cc1ccn(-c2ccc(NC(=O)c3cccs3)cc2)n1 | . | . | . | . | . | .
Oc1ccc(C[C@H]2CN([C@@H](Cc3ccc(O)cc3)CN3CCC[C@@H]3CN3C(=S)NC[C@@H]3Cc3ccccc3)C(=S)N2CCc2ccccc2)cc1 | . | . | . | . | . | .
COc1ccccc1/C=C/C(=O)/C=C/c1ccccc1O | . | 101 | . | . | 88 | .
O=C(Cc1csc(Nc2nc(=S)[nH]c3ccccc23)n1)N1CCN(c2cccc(Cl)c2)CC1 | . | 82 | . | . | . | .
O=C(Nc1ccc(F)cc1)c1cccnn1 | . | . | . | . | . | .
CC(=O)Nc1ccc2c(c1)C(=O)c1cccc(C(=O)O)c1-2 | . | . | . | . | . | .
C=C(C)COc1ccc2c(c1)CCC1C2CCC2(C)C(=O)C(=NO)CC12 (stereo not given) | . | 71 | 64 | . | . | .
CCCCn1c(N)c(S(=O)(=O)c2ccc(C)cc2)c2nc3ccccc3nc21 | . | . | . | . | 52 | 65
Cn1c(/C=N/Nc2nc3ccccc3[nH]2)nc2ccccc21 | . | . | . | . | . | .

Source: PubChem (Sanford-Burnham Center for Chemical Genomics)
